In the supplement of paper PMC6555819:

What was measured:
Test in all cases: PBM binding z-score (relative to random genomic background probes); higher = stronger binding; sequences stand for … in GC…GCGATTGACAGCGTAGAATGAAGG
[1] = test system: FXR:RXRa (NR concentration 270 nM, RXRa partner concentration 90 nM)
Summary of the method: (§1)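 Each nuclear receptor dimer, without ligand, was incubated for 1 h on custom Agilent 4×180K protein-binding microarrays. Binding was detected with antibodies against each partner (one per run), and scanned fluorescence was regression-normalized. The binding z-scores are referenced to random human genomic background probes.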

[2] = test system: LXRa:RXRa (NR concentration 270 nM, RXRa partner concentration 90 nM)
Summary of the method: as §1

[3] = test system: LXRa homodimer (NR concentration 270 nM)
Summary of the method: as §1

[4] = test system: LXRb:RXRa (NR concentration 270 nM, RXRa partner concentration 90 nM)
Summary of the method: as §1

[5] = test system: LXRb homodimer (NR concentration 270 nM)
Summary of the method: as §1

[6] = test system: PPARa:RXRa (NR concentration 270 nM, RXRa partner concentration 90 nM)
Summary of the method: as §1

[7] = test system: PPARg:RXRa (NR concentration 180 nM, RXRa partner concentration 90 nM)
Summary of the method: as §1

[8] = test system: PPARg:RXRa 270nM:90nM, anti-RXR (NR concentration 270 nM, RXRa partner concentration 90 nM)
Summary of the method: as §1

[9] = test system: PPARg:RXRa 30nM:10nM, anti-RXR (NR concentration 30 nM, RXRa partner concentration 10 nM)
Summary of the method: as §1

[10] = test system: PPARg:RXRa 90nM:30nM, anti-RXR (NR concentration 90 nM, RXRa partner concentration 30 nM)
Summary of the method: as §1

[11] = test system: PPARg:RXRa DBDmut IVT, anti-RXR (DBD mutation: RXRa K156A/R161A, NR concentration 270 nM, RXRa partner concentration 90 nM)
Summary of the method: as §1

[12] = test system: PPARg:RXRa IVT, anti-PPARg (NR concentration 270 nM, RXRa partner concentration 90 nM)
Summary of the method: as §1

[13] = test system: PPARg DBDmut:RXRa IVT, anti-PPARg (DBD mutation: PPARg1 K132A/R137A, NR concentration 270 nM, RXRa partner concentration 90 nM)
Summary of the method: as §1

[14] = test system: PPARg DBDmut IVT, anti-PPARg (DBD mutation: PPARg1 K132A/R137A, NR concentration 270 nM)
Summary of the method: as §1

[15] = test system: PPARg homodimer (NR concentration 180 nM)
Summary of the method: as §1

[16] = test system: PXR:RXRa (NR concentration 270 nM, RXRa partner concentration 90 nM)
Summary of the method: as §1

[17] = test system: PXR homodimer (NR concentration 270 nM)
Summary of the method: as §1

[18] = test system: RARa:RXR (NR concentration 270 nM, RXRa partner concentration 90 nM)
Summary of the method: as §1

[19] = test system: RARa homodimer (NR concentration 270 nM)
Summary of the method: as §1

[20] = test system: RARb:RXRa (NR concentration 270 nM, RXRa partner concentration 90 nM)
Summary of the method: as §1

Sequence | PBM binding z-score [1] | PBM binding z-score [2] | PBM binding z-score [3] | PBM binding z-score [4] | PBM binding z-score [5] | PBM binding z-score [6] | PBM binding z-score [7] | PBM binding z-score [8] | PBM binding z-score [9] | PBM binding z-score [10] | PBM binding z-score [11] | PBM binding z-score [12] | PBM binding z-score [13] | PBM binding z-score [14] | PBM binding z-score [15] | PBM binding z-score [16] | PBM binding z-score [17] | PBM binding z-score [18] | PBM binding z-score [19] | PBM binding z-score [20]
CAGCCTAGGTCAGGGCCAGTAGAGGAGGAACGTT | 1.51 | 0.675 | -0.538 | 0.358 | -1.25 | 1.97 | 0.595 | 0.833 | -0.754 | 0.0745 | 1.54 | 1.51 | -1.47 | -0.919 | 1.22 | -0.278 | -0.736 | 0.769 | -0.574 | 3.42
TTACCAAGGTGGAAGGTCGTTGATGCACGCCTTG | 0.529 | 0.656 | -0.194 | 0.41 | -0.809 | 2.03 | 2.43 | 4.41 | 1.94 | 4.21 | -0.302 | 1.09 | -0.236 | -1.11 | 0.535 | 0.751 | -0.0879 | 1.26 | -0.0243 | 0.885
TCTTGTAGATCAACAGGAGGATAAGAAAGATCGA | 0.307 | 0.0206 | -0.000187 | 0.226 | -0.349 | 0.337 | 0.379 | 0.997 | 2.56 | 1.61 | 1.64 | 0.232 | 0.62 | 0.57 | 0.00545 | 0.187 | 0.0396 | 0.295 | -0.0742 | -0.284
ATATGTAGGTTACATACGGGTCATTCAGGCTATG | 2.41 | 4.56 | 1.98 | 2.83 | 0.718 | 4.43 | 6.06 | 4.92 | 2.62 | 4.19 | 7.45 | 7.06 | 2.47 | 2.75 | 1.74 | 3.1 | 0.979 | 3.65 | 0.636 | 2.33
AGAATGAGATTATTAAGATCAGGGAATTGCGGTC | -1.55 | -0.864 | -0.323 | -0.702 | -0.452 | -0.715 | 0.449 | -0.292 | -0.0999 | -0.261 | -0.986 | 0.00075 | 0.944 | 0.0181 | -0.475 | -0.605 | -0.339 | -0.5 | 0.637 | -0.639
AGAATAAGGTTATTAAGATCAGGGAATTGCGGTC | 1.43 | 1.6 | 0.352 | 1.32 | -0.02 | 2.42 | 1.12 | 1.67 | 0.45 | 1.38 | 2.24 | 1.81 | 1.52 | 0.812 | 1.04 | 1.13 | 0.666 | 1.49 | 1.34 | 1.72
CCTTCTAGGTCAATGGTCAGCTAAAGCAGCTCGC | 3.17 | 2.37 | 0.146 | 1.58 | 0.698 | 4.34 | 7.25 | 6.5 | 5.76 | 7.12 | 7.32 | 6.6 | 0.00752 | 0.699 | 2.03 | 0.931 | -0.321 | 1.73 | 0.51 | 3.85
CAAACTAGGTCACAGGTCAAAGTCGAGCCAACCA | 6.7 | 5.19 | 3.25 | 4.68 | 1.16 | 6.88 | 12.3 | 9.67 | 10.4 | 11 | 8.4 | 9.27 | 4.16 | 4.09 | 4.17 | 4.41 | 0.711 | 5.81 | 0.827 | 4.7
ATCGAAAGGTCGAGGTGAGAATAGAGAAAGGGAA | 4.1 | 3.48 | 0.181 | 2.84 | 0.399 | 4.79 | 3.58 | 3.93 | 1.56 | 2.64 | 0.541 | 2.39 | 1.22 | 0.93 | 0.599 | 2.36 | 0.337 | 3.52 | 0.51 | 4.16
TCTGCTAGGTCAACGATGGTCAGCTTATCTGCTA | 3.6 | 2.98 | -0.083 | 1.77 | -0.302 | 3.38 | 2.43 | 3.06 | 2.06 | 2.59 | 4.15 | 4.27 | 2.31 | 1.16 | 0.812 | 1.76 | -0.682 | 2.5 | -0.672 | 4.22
TTACCAAGGTGACGGTCGTTGATCCCTCTGTAGA | 1.07 | 0.963 | -0.313 | 0.464 | -0.534 | 1.5 | 0.654 | 1.29 | 0.738 | 0.929 | 2.39 | 3.64 | 0.228 | -0.126 | 0.25 | 0.252 | -0.877 | 0.759 | -0.412 | 1.82
ATATGTAGCTTACATCCGGGTCATTCAGGCTATG | 1.18 | 1.36 | 0.618 | 1.73 | 0.372 | 2.39 | 0.959 | 0.733 | 0.448 | 0.268 | 0.48 | 1.48 | 1.08 | 0.976 | 0.783 | 2.42 | 1.38 | 2.54 | 0.0612 | 1.31
TCTTGTAGATCAACAGGAGGTCAAGAAAGATCGA | 2.21 | 3.53 | 3.02 | 3.32 | 0.366 | 3.71 | 1.04 | 2.25 | 2.55 | 2.35 | 1.49 | 2.17 | 0.588 | 0.144 | 1.8 | 3.74 | 0.715 | 4.01 | 0.649 | 2.84
GTATATAGGTAATACAAGGTGAAAGTCCGATTGT | 0.948 | 2.78 | 0.975 | 0.947 | 0.188 | 2.78 | 3.05 | 2.69 | 1.39 | 1.94 | 5.56 | 5.62 | 2.12 | 2.34 | 1.29 | 0.792 | 0.761 | 1.95 | 1.09 | 0.593
TCTTGGAGATCAAAGGTTAAGAAAGCCGAAGCCT | 2.17 | 2.17 | -0.196 | 2.2 | -0.93 | 4.34 | 5.56 | 6.62 | 5.5 | 7 | 1.05 | 2.18 | -0.186 | -0.682 | 0.267 | 2.44 | -0.521 | 3.89 | -0.387 | 1.9
CAAACTAGGTCACAGAGGTCAGAGTCCGTGCGTA | 6.35 | 5.23 | 4.71 | 4.72 | 0.859 | 6.11 | 9.99 | 7.88 | 6.14 | 7.84 | 8.64 | 9.29 | 2.49 | 1.4 | 4.05 | 5.59 | 7.79 | 5.97 | 1.84 | 5.11
TGTCAAGGTTCAAAGGTAACGTAAGTATCCACAC | 6.06 | 5.12 | 1.39 | 3.74 | 0.581 | 5 | 6.29 | 6.26 | 3.14 | 5.92 | -0.0297 | 3.17 | 0.246 | 0.633 | 3.16 | 4.14 | 0.595 | 5.82 | 0.446 | 3.32
TGAATGAGGATAAAGATCAGGGAACGTGGCGTCG | 0.0362 | -0.419 | -0.157 | -0.514 | -0.0964 | 1.03 | 1.87 | 3.78 | 2.17 | 3.5 | -0.598 | 0.0508 | -0.331 | -0.373 | -0.144 | -0.614 | -0.0385 | -0.537 | -0.101 | -0.238
CCTCGGAGGACAACTGGAGGTCAGAGCTGCCAGA | 1.53 | 3.1 | 5.05 | 1.94 | -0.251 | 1.99 | 0.231 | 0.569 | -0.723 | 0.0567 | 0.198 | 0.595 | -1.19 | -1.87 | 2.05 | 2.52 | 0.545 | 2.84 | 0.162 | 3.07
